S1P2 antag: human S1P2 receptor antagonists, primary screen, cell-based; Sphingosine 1-phosphate receptor 2 (Homo sapiens), O95136; cell-based S1P2 antagonist assay, inhibition at 5 uM; inhibition, % at 5 µM; 97,000 tested, 0.21% active; AID 736, 2007; in the data active means inhibition above about 45%;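 further: CRE beta-lactamase reporter cells expressing human S1P2 stimulated with S1P; 0% = agonist at EC80 alone and 100% = agonist plus reference antagonist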
GALR2 ag: GALR2 receptor agonists, primary screen, cell-based. 140,000 tested, 0.48% active. activation, % (test concentration not listed). GALR2-expressing cells, agonist activation read-out; in the data active means activation above about 5%, passing the limit was not always enough;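 further: 0% = vehicle buffer wells and 100% = reference agonist at full effect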
Target sequence (O43603 whole entry, looked up): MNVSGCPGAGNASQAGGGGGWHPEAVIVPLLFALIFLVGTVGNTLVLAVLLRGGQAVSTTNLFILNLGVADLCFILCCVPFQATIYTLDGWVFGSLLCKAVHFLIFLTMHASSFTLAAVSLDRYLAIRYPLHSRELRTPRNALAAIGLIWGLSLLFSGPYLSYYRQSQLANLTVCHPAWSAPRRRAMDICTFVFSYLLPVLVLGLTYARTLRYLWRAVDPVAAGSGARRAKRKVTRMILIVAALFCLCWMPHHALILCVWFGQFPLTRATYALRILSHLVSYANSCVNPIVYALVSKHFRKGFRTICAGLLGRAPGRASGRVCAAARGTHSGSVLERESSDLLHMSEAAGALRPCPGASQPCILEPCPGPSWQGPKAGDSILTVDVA
S1P2 ag: S1P2 receptor agonists, primary screen, cell-based | Sphingosine 1-phosphate receptor 2 (Homo sapiens), O95136 | S1P2-expressing cell line, agonist reporter read-out | activation, % at 4.5 µM | 97,000 tested, 0.46% active; in the data active means activation above about 16%;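 further: 0% = vehicle low control and 100% = maximal reference agonist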
GALR2 blocker: GALR2 antagonists in receptor-expressing cells, primary screen; 140,000 tested, 0.39% active; inhibition, % at 4 µM; Galanin receptor type 2 (Homo sapiens), O43603; antagonist mode; in the data active means inhibition above about 27%;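 further: cells stimulated with galanin 1-16 at roughly its EC80; 0% = agonist challenge control and 100% = basal control without agonist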
F-actin modifier: modifiers of F-actin cytoskeleton organization, primary screen, imaging, HUVEC, phalloidin staining, high-content imaging | HUVEC TNFa F-actin phalloidin imaging | inhibition, % at 2 µM | 91,000 tested, 0.18% active;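 active means inhibition above the batch mean plus 3 SD and confirmed as a hit by visual image inspection, cut at about 30% in these data, passing the limit was not always enough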
Starred values were filed as active, the others as inactive; nt = no result shown. Only some compounds are listed: those with a hit (about 1.3% of all), similar ones and a draw of the others.

SMILES	S1P2 antag	GALR2 ag	S1P2 ag	GALR2 blocker	F-actin modifier
Cc1cc(SCC#N)n2nc(C)c(-c3ccc(Cl)cc3)c2n1	-34.8	-0.1	38.9*	-1.9	-6.9
COc1cccc(NC(=O)c2cn(C)c(=O)c3cc(OC)c(OC)cc23)c1	-29.2	-1.6	28.0*	-1.4	nt
O=C(Nc1ccccc1)N1CCC(c2ccccc2)C1 (stereo unspecified)	7.3	-0.3	-6.2	2.3	65.1*
Cc1cc(SCC(=O)c2cccs2)n2nc(C)c(-c3ccccc3)c2n1	nt	0.0	nt	-14.4	nt
CC(=O)c1cccc(NC(=O)NCc2cccnc2)c1	5.1	-1.2	-3.7	-2.5	50.2*
COc1cccc(N2CCN(c3ncnc4c3cnn4-c3ccc(C)cc3C)CC2)c1	66.3*	-4.1	-10.8	1.9	-29.3
CCCNC(=O)c1c(N)n(-c2cc(OC)cc(OC)c2)c2nc3ccccc3nc12	nt	13.9*	nt	-8.6	nt
CC(=O)Nc1ccc(NC(=O)C(Cc2ccccc2)NC(=O)C2CCC(C)CC2)cc1 (stereo unspecified)	nt	-1.0	nt	-1.7	nt
CCc1ccc2[nH]c3nc(SCC(=O)NNC(=O)c4ccc(C(C)(C)C)cc4)nnc3c2c1	-1.4	-3.5	17.2*	-0.2	-5.1
CCOC(=O)C1=C(C)Nc2sc(C(=O)c3ccc(F)cc3)c(N)c2C1c1ccc(C(=O)OC)cc1 (stereo unspecified)	nt	-0.8	nt	-8.7	nt
Clc1cccc(Cl)c1Cn1cnc2c(N3CCCCCC3)ncnc21	-30.7	0.5	9.9	1.6	-8.1
COc1cc2c(cc1OC)C1=C(C#N)CCC(=O)N1CC2	-27.0	0.3	62.2*	-22.4	0.9
COc1cc(N2CCCC2)c(OC)cc1/C=C(/C#N)c1ccc(F)cc1	32.3	-4.1	-5.7	5.6	7.6
O=c1c2c(-c3ccccc3)csc2ncn1/N=C/c1c2ccccc2cc2ccccc12	15.1	-0.5	18.4*	-11.2	0.6
COc1cc(C(=O)Nc2ccc(Br)cc2C(=O)c2cc(OC)c(OC)c(OC)c2)cc(OC)c1OC	-2.0	-1.8	-2.3	2.1	15.4
CCCCCn1c(=NC(C)=O)c(C#N)cc2c(=O)n3ccccc3nc21	-36.4	2.5	9.4	1.8	7.6
N=c1c2c(-c3ccccc3)c(-c3ccccc3)n(Cc3ccco3)c2ncn1Cc1ccco1	nt	5.2*	nt	-1.6	nt
CCCn1c(=NC(=O)c2ccco2)c(C(=O)OCC)cc2c(=O)n3ccccc3nc21	-50.7	2.3	6.9	-3.1	-7.1
Cc1c(O)c2cccnc2[nH]c1=O	nt	-2.6	nt	7.7	nt
COc1ccc(S(=O)(=O)N2CCN(c3ccc4nnc(-c5ccc(F)cc5)n4n3)CC2)cc1	47.9*	0.6	-6.9	-3.6	-11.7
CCCNC(=O)c1c(N)n(-c2ccc3c(c2)OCO3)c2nc3ccccc3nc12	13.6	0.4	-0.5	-2.2	20.4
Oc1cccc(C(=S)N2CCN(Cc3ccccc3)CC2)c1	12.4	-1.3	56.0*	-0.1	9.3
COc1ccccc1N/C(=N/S(=O)(=O)c1ccc(C)cc1)c1ccc(Cl)cc1	3.3	-0.9	-4.2	-1.3	9.2
CCCN(CCC)S(=O)(=O)c1ccc(C(=O)N2CCCc3ccccc32)cc1	7.6	0.9	-2.8	-17.6	-15.8
CCOC(=O)C1(C)NC(c2ccco2)C2C(=O)N(c3ccc(C)cc3)C(=O)C21 (stereo unspecified)	1.0	-2.2	-8.8	2.0	5.9
SMILES	S1P2 antag	GALR2 ag	S1P2 ag	GALR2 blocker	F-actin modifier
O=C(CN1C(=O)/C(=C\c2ccc(F)cc2)Oc2ccccc21)NCc1ccco1	nt	-1.2	nt	17.3	nt
CC(=O)NCCn1c(SCc2cc(=O)n3cc(Cl)ccc3n2)nc2ccccc2c1=O	-37.4	-2.1	22.2*	2.8	27.7
CN(C)c1ccc(N=C/C=C2/N(C)c3ccccc3C2(C)C)cc1	nt	-1.5	nt	-5.9	nt
Cc1c(NC(=O)C2CCCN2S(=O)(=O)c2ccc(Cl)cc2)c(=O)n(-c2ccccc2)n1C (stereo unspecified)	11.7	-1.4	11.1	-2.5	-4.0
COc1cccc(Nc2nc(-c3ccc4c(c3)OCCO4)cs2)c1	0.8	-2.9	41.1*	-2.2	-30.5
Cn1c(SC2=CS(=O)(=O)c3ccccc32)nc2ccccc21	61.9*	-0.9	-8.4	23.5	13.4
O=C1OCC(CO)(CO)N=C1NNc1ccccc1Cl	12.6	-1.5	-6.7	16.8	31.3*
CC1=C(C)C(=O)N(c2ccccn2)C1=O	18.7	1.0	-11.8	1.6	-42.8
CC(C)c1ccc2[nH]c(O)c(N=NC(=O)c3ccc(CSc4nncn4C)cc3)c2c1	nt	5.1*	nt	-1.2	nt
CC(C)CCNC(=O)COc1ccc2c(c1)C(=O)CC(C)(C)O2	2.9	-0.8	-7.4	-5.3	nt
CCn1c(=O)cc(SCC(=O)Nc2cccc(SC)c2)c2ccccc21	-24.7	1.7	-3.2	-12.4	-9.3
O=C(OCc1cnc(Cl)s1)c1ccccc1Cl	14.7	-1.5	-2.5	0.0	15.8
O=c1c2[nH]c3ccccc3c2ncn1CCC1=CCCCC1	-13.5	0.2	1.1	11.2	-7.9
Cc1ccc(NC(=O)NCc2ccc3c(c2)OCO3)cc1	-3.4	-1.1	-3.3	-9.5	-16.0
Cc1ccc(C2CC(c3ccccc3)=NN2c2ccccc2)o1 (stereo unspecified)	nt	7.1*	nt	-8.7	nt
CC(C)c1nc2sc3c(NCc4ccco4)ncnc3c2c2c1COC(C)(C)C2	-33.6	-1.2	19.6*	-10.5	-2.9
O=C(CO/N=C/c1ccc2c(c1)OCO2)Nc1cccc(Br)c1	nt	-1.6	nt	-6.3	nt
COCCNC(=S)N1CCOCC1	nt	-0.8	nt	2.0	nt
Cc1cccc2sc(NNC(=O)c3ccc(S(=O)(=O)N4CCc5ccccc5C4)cc3)nc12	nt	-0.9	nt	7.9	nt
Cc1ccc2nc3c(cc(C(=O)NCCCn4ccnc4)n3C)c(=O)n2c1	-19.8	-0.3	5.0	8.1	69.5
Cc1nc(SCc2nc3ccccc3[nH]2)c2oc3ccccc3c2n1	-35.3	-0.9	23.2*	0.9	-13.9
COc1ccc(Cl)cc1-n1c(C)ccc1C	nt	0.6	nt	-1.7	nt
Cc1ccc(-n2ncc3c(N4CCCC4)ncnc32)c(C)c1	0.8	-2.5	-1.3	-3.6	12.2
CCOC(=O)c1cc2c(=O)n3ccccc3nc2n(CCCOC)c1=NC(C)=O	-55.8	12.9*	35.2*	-14.5	4.1
Cc1cc(C)n(-c2nc(Nc3ccccc3C(F)(F)F)nc(-n3nc(C)cc3C)n2)n1	58.8*	-1.5	-6.6	10.1	-9.1
COc1ccc(C2=Nn3c(nnc3-c3ccccc3OC)SC2)cc1OC	-33.1	3.1	33.6*	30.1*	nt
O=C(Nc1ccccn1)Nc1cccs1	14.7	-0.1	133.3*	1.8	-1.0

Screening data: PubChem BioAssay, several laboratories
